# Bioassay records from PubChem BioAssay.
# GRIN3A LBD mod – modulators (binders) of human NR3A ligand-binding domain; Tm shift relative to glycine control, % at 25 µM; AID 1259313; NR3A LBD differential scanning fluorimetry, Tm shift; 0% = protein alone, 100% = glycine-bound protein; hit rate 2.5% among 340,000;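 active = melting temperature shift of at least 10% of the positive control shift, at one fixed dose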
# Rpn11 inh – blocks the human proteasome subunit Rpn11; hit rate 0.59% among 360,000; human 26S proteasome, Ub4-pepOG fluorescence polarization; 20S core pre-blocked with epoxomicin; O00487; AID 588493; inhibition, % at 20 µM;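 active = inhibition at 20 µM, scaled to each plate's controls, above about 33%, limit read from the data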
# ZTA counter – ZTA (EBV) inhibition in EBNA-1 counter-screen; P03206; ZTA-DNA binding, fluorescence polarization; inhibition, % at 11 µM; hit rate 0.15% among 320,000; in the data active = inhibition above about 33%
# Target sequence (P03206 whole entry, looked up): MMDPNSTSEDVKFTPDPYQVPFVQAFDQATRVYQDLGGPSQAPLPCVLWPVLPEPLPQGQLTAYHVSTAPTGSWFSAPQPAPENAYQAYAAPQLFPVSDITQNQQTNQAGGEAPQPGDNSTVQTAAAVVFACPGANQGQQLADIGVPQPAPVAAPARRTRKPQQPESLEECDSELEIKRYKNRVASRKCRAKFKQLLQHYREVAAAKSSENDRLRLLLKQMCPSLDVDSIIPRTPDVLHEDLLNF
# TPT1 inhibitor – C. albicans TPT1 enzyme inhibition. recombinant caTPT1, FP RNA substrate dephosphorylation. inhibition, % at 5 µM. hit rate 0.81% among 300,000. AID 1962;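 active = inhibition above the mean of all tested compounds plus 3 SD, set per screening campaign, cut at about 24% in these data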;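 also: plate controls were DMSO alone for no effect and ferristatin control at 100 nM for full effect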
# EBNA-1 inhibitor – blocks EBNA-1 binding to DNA. EBNA-1 DNA binding, fluorescence polarization. hit rate 0.34% among 300,000. inhibition, % at 14.8 µM; in the data active = inhibition above about 28%
# dFosB act-1 – mouse delta FosB homodimer activation. P13346. purified delta FosB, TAMRA-CDK5 oligo fluorescence polarization; percent of positive-control signal above neutral wells. activation, % at 25 µM. hit rate 0.99% among 340,000;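 active = mean activation above about 17%, with every replicate also reaching it, limit read from the data, passing the limit was not always enough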
# Target sequence (P13346 whole entry, looked up): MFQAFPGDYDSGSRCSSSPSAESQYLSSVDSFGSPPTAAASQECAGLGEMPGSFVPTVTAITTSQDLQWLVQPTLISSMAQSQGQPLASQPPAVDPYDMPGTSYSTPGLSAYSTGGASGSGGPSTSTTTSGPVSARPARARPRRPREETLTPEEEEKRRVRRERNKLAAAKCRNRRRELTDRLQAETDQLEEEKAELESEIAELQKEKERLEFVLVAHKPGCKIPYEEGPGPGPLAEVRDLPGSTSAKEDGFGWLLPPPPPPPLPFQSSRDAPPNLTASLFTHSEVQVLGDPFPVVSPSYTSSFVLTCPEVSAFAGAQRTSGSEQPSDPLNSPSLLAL
# dFosB act-2 – enhances mouse delta FosB homodimer binding to DNA; shares compounds with dFosB act-1; purified delta FosB, TAMRA-CDK5 oligo fluorescence polarization; normalised: neutral wells 0, positive control 100; activation, % at 24.9 µM; 2,400 tested, under 10 active; AID 588690;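 active = highest replicate activation at or above 34% and every replicate reaching that threshold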;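 also: higher polarization means more probe DNA bound by delta FosB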
# Active calls of the source: *; . = no result given. Rows were chosen to be rich in hits. Some 4.5% of all compounds tested hit in one or more screens of this group.
SMILES,GRIN3A LBD mod,Rpn11 inh,ZTA counter,TPT1 inhibitor,EBNA-1 inhibitor,dFosB act-1,dFosB act-2
Cc1ccc(CCNC(=O)Cn2ncc3c([nH]c4ccccc43)c2=O)cc1,0,10,-17,1,-6,6,.
CC(C)C(OC(=O)c1cc2c(s1)CCCCC2)C(=O)NC(N)=O (stereo unspecified),-3,0,-10,-4,-8,26*,5
Cc1ccc(C)c(NC(=O)C2CC3c4ccccc4C2c2ccccc23)c1 (stereo unspecified),-1,-8,-3,-5,15,40*,0
O=C(CSc1nncc2ccccc12)Nc1ccc(C(=O)O)cc1,0,-4,-2,0,-12,-1,.
Cc1ccc(NC(=O)c2cc(-c3ccc4c(c3)OCO4)on2)cc1,-1,-1,9,1,-6,18*,3
Nc1nonc1-n1nnc(C(=O)N/N=C/c2ccc(F)cc2)c1-c1cccs1,-7,4,7,16,-3,55*,-3
CCC(OCC(O)CN1CCN(CCN2C(=O)c3cccc4cccc(c34)C2=O)CC1)c1ccccc1 (stereo unspecified),0,0,-6,1,1,30*,5
O=C(COC(=O)c1cc(Cl)ccc1O)NC(=O)NCc1ccccc1,0,-1,15,.,.,24*,6
N#Cc1c(NC(=O)COC(=O)c2ccc(O)cc2O)sc2c1CCC2,0,1,-22,.,.,39*,4
O=C(Cn1nnc(-c2ccc(F)cc2)n1)Nc1ccc2c(c1)OCCO2,-7,2,-4,-4,2,36*,6
O=C(NNC(=O)c1ccc(NC(=O)c2ccccc2)cc1)c1ccccc1,3,13,11,-4,25,18*,2
O=C1NC2(CCCCC2)C(=O)N1CC(=O)N(Cc1ccccc1)c1ccccc1,1,5,-2,-3,1,-7,.
CC(=O)c1ccccc1NC(=O)COC(=O)CN1C(=O)C2CCCCC2C1=O (stereo unspecified),2,2,-10,.,.,1,.
O=C1COc2ccc(C(=O)CSc3nc4ccccc4c(=O)n3-c3ccc(Cl)c(Cl)c3)cc2N1,-6,7,-14,-2,2,56*,1
Cc1nn(-c2ccccc2)c(Cl)c1/C=N/NC(=O)c1ccc(NS(=O)(=O)c2cccs2)cc1,.,.,-4,-2,-1,.,.
CC(=O)c1cccc(NS(=O)(=O)c2ccc(N/C=C\C(=O)c3ccc(F)cc3)cc2)c1,1,4,13,3,3,-4,.
N#C/C(=C/c1ccccc1[N+](=O)[O-])c1nc(C2CC2)cs1,9,5,9,0,-13,-8,.
CC(=O)c1sc(NC(=O)C2CCCN2S(=O)(=O)c2ccccc2F)nc1C (stereo unspecified),1,2,7,.,.,21*,0
CCN(CC)S(=O)(=O)c1cc(C(=O)OCC(=O)c2ccc3c(c2)NC(=O)CO3)ccc1F,0,3,-11,-4,0,20*,1
CCOc1cc(NC(=O)c2cnccn2)c(OCC)cc1NC(=O)c1cccc(F)c1,.,.,2,-2,0,.,.
O=C(Nc1ccc(Cl)c(Cl)c1)c1ccc(Cn2c(=O)[nH]c3ccsc3c2=O)cc1,7,-3,1,4,16,22*,2
CC(OC(=O)c1cccc(-n2cnnn2)c1)C(=O)Nc1ccc(F)c(F)c1F (stereo unspecified),1,1,.,.,.,30*,-1
CC(C)OC(=O)C1Cc2ccccc2CN1S(=O)(=O)c1cccs1 (stereo unspecified),0,5,-4,2,-1,-6,.
O=C(N/N=C\C=C\c1ccc(Br)cc1)c1ccc2c(c1)OCO2,-9,116*,-7,0,-7,24*,3
CCOc1cccc(-c2nn(-c3ccccc3)cc2/C=C(/C#N)C(=O)NCCCn2ccnc2)c1,-11,0,13,2,-2,-20,.
SMILES,GRIN3A LBD mod,Rpn11 inh,ZTA counter,TPT1 inhibitor,EBNA-1 inhibitor,dFosB act-1,dFosB act-2
CCCCC(=O)N/N=C/c1ccc(-c2ccc([N+](=O)[O-])cc2)o1,-6,13,-14,13,5,-5,.
CS(=O)(=O)c1cccc(C(=O)Nc2ccc(-c3nc4ccccc4[nH]3)cc2)c1,32*,8,-11,-2,15,37*,8
COCCCn1c(=O)c2ccccc2n(Cc2cc(C(=O)OC)ccc2OC)c1=O,-1,-6,8,4,-5,-7,.
COc1ccc(Cl)cc1NC(=O)C1Cc2ccccc2CN1S(C)(=O)=O (stereo unspecified),1,-3,-14,3,-8,-11,.
CN(c1ccccc1)S(=O)(=O)c1ccc(Cl)c(C(=O)Nc2nc3ccccc3[nH]2)c1,-18,-4,8,-4,-5,1,.
Cc1ccc2nc3c(c(Nc4ccc5c(c4)OCCO5)c2c1)CCC3,-1,-17,10,3,-11,30*,2
COc1ccc(NC(=O)Cn2nnc(C(=O)NCc3cccs3)c2N)cc1Cl,-1,-4,8,-3,26,35*,5
COc1ccc(/C=C/C(=O)c2cc(Br)ccc2O)cc1OC,1,0,-5,-4,1,-5,.
Cn1cccc1-c1cc(C(=O)N/N=C/c2ccccc2Cl)[nH]n1,-15,4,8,-1,5,-9,.
O=[N+]([O-])c1cc2c(cc1/C=N/Nc1nc(Nc3ccccc3)nc(N3CCCCC3)n1)OCO2,-1,39,-3,-4,-12,38*,0
CN(C(=O)CCc1ccccc1)c1nnc(-c2ccncc2)s1,1,1,-24,-1,-11,-5,.
N/C(=N\OC(=O)c1ccc(Br)cc1)c1ccccc1,-5,-1,-14,-2,10,-3,.
Cc1ccc2nc(-c3ccc(NC(=O)COC(=O)c4ccc(Br)o4)cc3)sc2c1,2,2,4,2,35*,35*,2
O=C(O)CCCCCN1C(=O)/C(=C\c2cn(-c3ccccc3)nc2-c2cccs2)SC1=S,7,36,0,2,9,-5,.
COc1ccc(-c2c(C#Cc3ccsc3)c3cc(-c4cccc5[nH]ccc45)ccc3n2C)cc1,1,19,20,.,.,0,.
O=C(COc1ccc(Cl)cc1)Nc1ccc2oc(-c3ccncc3)nc2c1,-14,-2,4,-1,-19,37*,-1
N#CC1=C(N)n2c(s/c(=C\c3ccco3)c2=O)=C(C#N)C1c1ccco1 (stereo unspecified),1,18,10,15,4,-14,.
Cc1cc(C)n(CC(O)Cn2c3ccc(Cl)cc3c3cc(Cl)ccc32)c(=O)n1 (stereo unspecified),-2,21,8,2,-6,25*,1
